# PubChem BioAssay AID743019 (Broad Institute, 2013)
# About 25 (2%) of roughly 1,000 compounds were called active.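 How the source made its calls: active means rising signal whose fitted curve reaches the 0.54 level within the top valid dose, showing a melting point (actives reach about 13 µM in these data); inactive means the rest, including activity in the opposite direction.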 A selection follows.
# Test: SYPRO orange dye artefact, no FGF22 present – biochemical, cherry-picked samples, RT-PCR instrument, artefact control for FGF22 binder project, dose response (AID 743019); further: value is where the raw curve crosses a fixed level and not half-maximal
# Settings: compound-only SYPRO orange thermal shift counter-screen, no protein; at 38 µM (top of the series) unless noted
row,SMILES,outcome
1,COc1cc([N+](=O)[O-])ccc1NC(=O)CN1CCCC1,inactive
2,C[C@H]1CN([C@@H](C)CO)C(=O)Cc2cc(NC(=O)Cc3cn(C)c4ccccc34)ccc2O[C@@H]1CN(C)Cc1ccccc1,inactive [at 42 µM]
3,Cc1ccc(S(=O)(=O)N(C)C[C@@H]2Oc3cc(C4=CCCC4)ccc3S(=O)(=O)N([C@@H](C)CO)C[C@@H]2C)cc1,inactive [at 42 µM]
4,O=C(NN1C(=O)C2C3C=CC(O3)C2C1=O)c1ccccc1 (stereo not given),inactive
5,O=C(N[C@@H]1C=C[C@H](CC(=O)N2CCCCC2)O[C@H]1CO)c1cccc(F)c1,inactive
6,CCn1ccnc1CN(C)C(=O)c1ccc2nc(Cc3ccc(OC)cc3)oc2c1,inactive
7,C[C@@H]1CN([C@@H](C)CO)S(=O)(=O)c2ccc(-c3ccncc3)cc2O[C@@H]1CN(C)C(=O)Nc1ccc(F)cc1,inactive
8,O=C(N/N=C/c1ccc([N+](=O)[O-])cc1)c1c[nH]c2ccccc12,inactive
9,COc1ccccc1NC(=O)N1[C@H](C#N)[C@H](c2ccccc2)[C@H]1CO,inactive [at 42 µM]
10,O=C(NCCc1c[nH]c2ccccc12)C(=O)NCC1CCCO1 (stereo not given),inactive
11,O=C(c1ccccc1F)N1CC(=O)N2[C@H](C1)[C@H](c1ccc(-c3ccc(F)cc3)cc1)[C@@H]2CO,inactive [at 42 µM]
12,CS(=O)(=O)c1ccc2nc(NC(=O)c3ccc(Cl)nc3)sc2c1,inactive
13,OC[C@H]1[C@H](c2ccc(-c3cccnc3)cc2)[C@H]2CN(Cc3ccccn3)CCCCN21,inactive
14,O=C(Nc1ccccc1F)N1[C@H](CO)[C@H]2c3ccccc3NC[C@H]21,inactive [at 42 µM]
15,NS(=O)(=O)c1cccc(NC(=O)COC(=O)c2cc([N+](=O)[O-])ccc2N2CCCC2)c1,inactive
16,Cc1ccc(NC(=O)Nc2cccnc2)cc1,inactive
17,O=C(N/N=C/c1ccc(Cl)c(Cl)c1)c1ccc2nc[nH]c2c1,inactive
18,Cc1ccc(S(=O)(=O)Nc2nc3ccccc3s2)cc1[N+](=O)[O-],inactive
19,O=C(Nc1nnc(-c2ccccc2F)s1)c1ccccc1F,inactive
20,O=C(C[C@H]1CC[C@H]2[C@@H](COC[C@H](O)CN2S(=O)(=O)c2cccc(Cl)c2)O1)Nc1ccccc1,inactive [at 42 µM]
21,COCCN(C(=O)C(C)C)c1nnc(-c2ccc(C(C)(C)C)cc2)s1,inactive
22,C[C@H]1CN([C@@H](C)CO)S(=O)(=O)c2ccc(C3=CCCC3)cc2O[C@H]1CN(C)C(=O)Nc1ccc2c(c1)OCO2,inactive [at 42 µM]
23,COc1ccc(-c2cc(=O)oc3cc(OCC(=O)N[C@@H](Cc4c[nH]c5ccccc45)C(=O)O)ccc23)cc1,inactive
24,O=S(=O)(ON(c1ccccc1)S(=O)(=O)c1ccccc1)c1ccccc1,inactive
25,O=C(Cc1cccnc1)N[C@H]1CC[C@H](CCn2cc(-c3ccccc3F)nn2)O[C@H]1CO,inactive

row,SMILES,outcome
1,CC(=O)Nc1ccc(S(=O)(=O)N(CCc2ccccc2)CC(=O)N/N=C/c2ccc(C(=O)O)cc2)cc1,inactive
2,CCCOc1ccc(NC(=O)CC2C(=O)N(C)C(=S)N2Cc2ccc3c(c2)OCO3)cc1 (stereo not given),inactive
3,CC(C)NC(=O)N1C[C@@H]2[C@H](c3ccccc31)[C@H](CO)N2C(=O)c1ccccn1,inactive [at 42 µM]
4,O=C(N/N=C/c1ccc(OCc2ccccc2)cc1)c1ccc(O)cc1,inactive
5,C[C@@H]1CCCCO[C@@H](CN(C)Cc2ccncc2)[C@H](C)CN([C@H](C)CO)C(=O)c2cc(NC(=O)Cc3ccccc3)ccc2O1,inactive
6,Cc1cccc(S(=O)(=O)N2C[C@@H](O)COC[C@H]3O[C@H](CC(=O)Nc4ccc(-c5ccccc5)cc4)CC[C@@H]32)c1,inactive [at 42 µM]
7,CN1C(=O)c2cccc3c(N)ccc(c23)C1=O,inactive
8,CN1C(=O)c2cc(NC(=O)c3cccc(F)c3)ccc2OC[C@@H]2O[C@H](CC(=O)N3CCc4ccccc4C3)CC[C@@H]21,inactive
9,COc1ccccc1C(=O)NNC(=O)c1ccc(NC(=O)c2ccccc2)cc1,inactive
10,C[C@@H]1CN([C@H](C)CO)S(=O)(=O)c2ccc(-c3ccncc3)cc2O[C@@H]1CN(C)C(=O)Nc1ccc(C(F)(F)F)cc1,inactive
11,Cc1c(CCO)sc[n+]1CC(=O)OC12CC3CC(CC(C3)C1)C2,inactive
12,COc1ccc(-c2ccc([C@H]3[C@H]4CN(C(=O)c5ccc6c(c5)OCO6)CCCCN4[C@H]3CO)cc2)cc1,inactive [at 42 µM]
13,CC(=O)N1c2ccc(S(=O)(=O)N3CCC(C(=O)NCc4ccc(F)cc4)CC3)cc2CC1C (stereo not given),inactive
14,CC(C)NC(=O)N(C)C[C@@H]1Oc2c(NC(=O)c3nc4ccccc4s3)cccc2C(=O)N([C@H](C)CO)C[C@H]1C,inactive [at 42 µM]
15,CCCCN1CC(N2CCN(Cc3cccc(C)c3)CC2)CS1(=O)=O (stereo not given),inactive
16,Cc1ccc(NC(=O)O/N=C/c2cccc([N+](=O)[O-])c2)cc1,inactive
17,CC(=O)NC[C@@H]1[C@@H](c2ccccc2)[C@@H](CO)N1C(=O)Cc1cccnc1,inactive [at 42 µM]
18,O=C(COc1ccc([N+](=O)[O-])cc1)Nc1cccc(C(=O)Nc2ccccc2C(=O)O)c1,inactive
19,CC(C)(C)N1C(=O)c2c(C(=O)OCc3ccccc3)[nH]c(-c3ccccc3)c2C1=O,inactive
20,COc1cc(NC(=O)c2ccc3c(c2)OCO3)ccc1NC(=O)c1cccs1,inactive
21,O=C(C[C@H]1C[C@@H]2c3cc(NC(=O)Nc4ccc(C(F)(F)F)cc4)ccc3O[C@@H]2[C@@H](CO)O1)NCC1CC1,inactive [at 10 µM]
22,CNC[C@@H]1Oc2ccc(NC(=O)C3CCCCC3)cc2C(=O)N([C@@H](C)CO)C[C@H]1C,inactive
23,COCC(=O)Nc1ccc2c(c1)OC[C@H](C)N(C)C[C@@H](C)[C@@H](OC)CN(C)C2=O,inactive [at 42 µM]
24,O=C(N/N=C/c1c[nH]c2ccccc12)c1cc2ccccc2o1,inactive
25,Cc1ccc(S(=O)(=O)NCCC(=O)Nc2ccc(C)c(Cl)c2)cc1C,inactive
